The results in this text go back to PubChem BioAssay.

Molecules are shown by their SMILES. Values joined by “and” are separate entries in the source; they are usually repeats but may differ in a detail not shown here. Equal entries are not always repeated. Active and inactive are the calls of the source.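 The calls were made as follows, unless noted: active = superoxide response below 65% of plate, a cut near 3 SD across the whole screen; inactive = the rest.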

Tested on in one assay: not listed separately
Briefly: superoxide lowering in aged yeast cells, pilot screen, validation compound set (AID 2706).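 Also: yeast exposed to compound for one week at 30 degrees C before staining; 100% = mean of all compound wells on the same plate.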 To be noted: S. cerevisiae aging, superoxide DHE fluorescence; at 10 µM; stronger effect = lower value.
With `S=C(NCCOCCOCCNC(=S)Nc1ccccc1)Nc1ccccc1`, the superoxide response (% of plate) was 134% (inactive).

With `Cc1ccc(CN2CCN(Cc3cn[nH]c3C3CCCCC3)CC2CCO)cc1` (stereo not drawn), the superoxide response (% of plate) was 87.9% (inactive).

On to `OCCC1CN(Cc2ccccc2-c2ccco2)CCN1C1CCCC1` (stereo not drawn), for which the superoxide response (% of plate) is 95% (inactive).

With `COc1ccc2oc(-c3ccco3)cc(=O)c2c1`, the superoxide response (% of plate) is 96.6% (inactive).

As to `Nc1nc2c(nc(SCc3ccccc3Br)n2C2OC(CO)C(O)C2O)c(=O)[nH]1` (stereo not drawn), the superoxide response (% of plate) is 94.9% (inactive).

Take `O=C(CCC(=O)NCCO)NCCO`: the superoxide response (% of plate) was 95.4% (inactive).

In the case of `Cc1cc(=O)[nH]c(=S)[nH]1`, the superoxide response (% of plate) was 113% (inactive).

Turning to `CN(C)C(=O)Oc1cccc([N+](C)(C)C)c1`, the superoxide response (% of plate) is 93.6% (inactive) and 108% (inactive).

For the compound `COc1cc(/C=C/C(=O)O)cc(S(=O)(=O)NCCCO)c1OC`, the superoxide response (% of plate) was 95.1% (inactive).

Regarding `COC(=O)c1sccc1NC(=O)Nc1ccccc1F`, the superoxide response (% of plate) was 93.7% (inactive).

Turning to `CC1(C)C(=O)OC(/C=C\c2ccccc2)C(C)(C)C1=O` (stereo not drawn), the superoxide response (% of plate) is 80.2% (inactive).

On to `O=C(/C=C/c1ccc(F)cc1)NC(=S)N1CCCCC1c1cccnc1` (stereo not drawn), for which the superoxide response (% of plate) was 92.2% (inactive).

For the compound `COc1cc2c(cc1OC)C1(CCCC1)CNC2c1cccc([N+](=O)[O-])c1` (stereo not drawn), the superoxide response (% of plate) was 99.7% (inactive).

Turning to `O=C(NCCO)c1ccc(Cl)c(Cl)c1`, the superoxide response (% of plate) is 105% (inactive).

`N#C/C(=C\c1ccc(O)c(O)c1)C(=O)NCCCc1ccccc1`: the superoxide response (% of plate) was 93.6% (inactive).

On to `CSCC[C@H](NC(=O)OC(C)(C)C)C(=O)N1CCC(C(=O)N[C@@H](C)C(=O)O)CC1`, for which the superoxide response (% of plate) was 98.8% (inactive).

In the case of `Cc1cc(-c2nn(-c3ccccc3F)cc2CN2CCCC(O)C2)c(C)s1` (stereo not drawn), the superoxide response (% of plate) was 84.2% (inactive).

On to `COCCCNc1nc2c([nH]1)c(=O)[nH]c(=O)n2C`, for which the superoxide response (% of plate) was 94.3% (inactive).

On to `CC(C)Oc1ccc2c(=O)c(-c3ccccc3)coc2c1`, for which the superoxide response (% of plate) is 94.6% (inactive).

As to `O=C(Nc1cccc(Oc2c(F)c(F)c(F)c(F)c2F)c1)N1C[C@@H]2C[C@@H](C1)c1cccc(=O)n1C2`, the superoxide response (% of plate) is 104% (inactive).

Turning to `CCCCC[C@H](O)/C=C/C1=C(CCCCCCC(=O)O)C(=O)CC1`, the superoxide response (% of plate) is 99.9% (inactive).

Consider `CC(=O)OC[C@H]1O[C@@H](Sc2cccc3cccnc23)[C@H](OC(C)=O)[C@@H](OC(C)=O)[C@H]1OC(C)=O`, for which the superoxide response (% of plate) was 105% (inactive).

Take `COc1cc(OC)cc(C(C)=O)c1`: the superoxide response (% of plate) was 94.5% (inactive).

With `Nc1ccc2nc(Cc3ccccc3)[nH]c2c1`, the superoxide response (% of plate) is 102% (inactive).

In the case of `COc1ccc2c(c1)[N+](C)(C)C(C)(C)C=C2C`, the superoxide response (% of plate) was 103% (inactive).

For the compound `COc1ccc(CCN(C)Cc2nc(Cc3ccc(OC)c(OC)c3)no2)cc1OC`, the superoxide response (% of plate) is 92.6% (inactive).

On to `N=c1c[n+](N2CCOCC2)[n-]o1`, for which the superoxide response (% of plate) is 92.1% (inactive).

Take `CCCc1cc(=O)[nH]c(=S)[nH]1`: the superoxide response (% of plate) was 86.8% (inactive).

Take `COC(=O)c1ccccc1NC(=O)c1ccc(COc2ccc3c(c2)CCC3)cc1`: the superoxide response (% of plate) was 82.8% (inactive).

For `CC1(C)Cc2ccccc2-c2nc(-c3ccccc3)oc(=O)c21`, the superoxide response (% of plate) is 89.6% (inactive).

For `Cc1cc(=O)oc2c(CN(C)Cc3ccccc3)c(O)ccc12`, the superoxide response (% of plate) was 97.6% (inactive).

As for `CC1=NN(c2ccccc2)C(=O)C1`, the superoxide response (% of plate) is 91% (inactive).

For `CCOc1ccc2ccccc2c1C(=O)N[C@@H]1C(=O)N2[C@@H]1SC(C)(C)[C@@H]2C(=O)O`, the superoxide response (% of plate) is 108% (inactive).

For the compound `O=C1CC2(CCCC2)CC(=O)N1CCCCN1CCN(c2ncccn2)CC1`, the superoxide response (% of plate) is 101% (inactive).

On to `Cc1ccc(C2=NOC(=O)/C2=C\C=C\c2ccccc2)cc1`, for which the superoxide response (% of plate) was 113% (inactive).

Take `COc1ccc2c3c([nH]c2c1)C1(NCC3)C(=O)Nc2ccccc21` (stereo not drawn): the superoxide response (% of plate) is 97.3% (inactive).

`CC1(C)S[C@@H]2[C@H](NC(=O)Cc3ccccc3)C(=O)N2[C@H]1C(=O)O`: the superoxide response (% of plate) is 92.1% (inactive).

Turning to `COc1cc2cc(C(=O)O)[nH]c2c(OC)c1OC`, the superoxide response (% of plate) is 112% (inactive).

As to `Clc1cc(-c2ccc(/C=N/n3cnnc3)o2)ccc1Br`, the superoxide response (% of plate) is 97% (inactive).

The target of a further assay is Beta-adrenergic receptor kinase 1 (Homo sapiens) (UniProt P25098). Briefly: GRK2 binders displacing RNA aptamer, biochemical, validation, human GRK2, bead flow cytometry (AID 488806;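 active = aptamer binding inhibition above 30%, about 3 SD of noise from non-fluorescent compounds; inactive = inhibition at or below 30%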). To be noted: bead-bound GRK2, FAM-aptamer displacement, at 10 µM, stronger effect = higher value. On the technique in general: In flow cytometry, cells or beads pass a laser one at a time.
Sequence of Beta-adrenergic receptor kinase 1 (Homo sapiens) (P25098 whole entry, looked up): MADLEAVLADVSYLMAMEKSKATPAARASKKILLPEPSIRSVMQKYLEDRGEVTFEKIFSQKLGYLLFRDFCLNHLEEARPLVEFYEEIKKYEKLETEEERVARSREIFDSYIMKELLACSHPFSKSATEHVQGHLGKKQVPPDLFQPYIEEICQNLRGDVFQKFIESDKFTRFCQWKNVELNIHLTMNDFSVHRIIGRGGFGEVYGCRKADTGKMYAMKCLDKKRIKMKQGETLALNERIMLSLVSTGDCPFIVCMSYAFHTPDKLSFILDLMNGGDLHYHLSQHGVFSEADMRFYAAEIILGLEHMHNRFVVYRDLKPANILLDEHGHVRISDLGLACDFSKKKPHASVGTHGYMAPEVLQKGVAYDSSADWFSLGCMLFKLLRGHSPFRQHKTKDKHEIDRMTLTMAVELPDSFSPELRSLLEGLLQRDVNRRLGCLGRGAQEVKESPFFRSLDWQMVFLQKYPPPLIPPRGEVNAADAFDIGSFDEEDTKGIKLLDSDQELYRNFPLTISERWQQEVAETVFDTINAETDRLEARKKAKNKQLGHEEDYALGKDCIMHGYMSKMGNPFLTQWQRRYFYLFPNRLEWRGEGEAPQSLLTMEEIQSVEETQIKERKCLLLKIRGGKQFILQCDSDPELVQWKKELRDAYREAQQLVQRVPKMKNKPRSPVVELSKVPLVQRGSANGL
Regarding `S=C(NCCOCCOCCNC(=S)Nc1ccccc1)Nc1ccccc1`, the aptamer binding inhibition was 3% (inactive).

For `Cc1ccc(CN2CCN(Cc3cn[nH]c3C3CCCCC3)CC2CCO)cc1` (stereo not drawn), the aptamer binding inhibition was 0% (inactive).

Turning to `OCCC1CN(Cc2ccccc2-c2ccco2)CCN1C1CCCC1` (stereo not drawn), the aptamer binding inhibition was 0% (inactive).

For `COc1ccc2oc(-c3ccco3)cc(=O)c2c1`, the aptamer binding inhibition was 3% (inactive).

For `Nc1nc2c(nc(SCc3ccccc3Br)n2C2OC(CO)C(O)C2O)c(=O)[nH]1` (stereo not drawn), the aptamer binding inhibition was 0% (inactive).

For the compound `O=C(CCC(=O)NCCO)NCCO`, the aptamer binding inhibition is 7% (inactive).

Regarding `Cc1cc(=O)[nH]c(=S)[nH]1`, the aptamer binding inhibition was -9% (inactive).

`CN(C)C(=O)Oc1cccc([N+](C)(C)C)c1`: the aptamer binding inhibition is -3% (inactive) and 4% (inactive).

With `COc1cc(/C=C/C(=O)O)cc(S(=O)(=O)NCCCO)c1OC`, the aptamer binding inhibition is 5% (inactive).

In the case of `COC(=O)c1sccc1NC(=O)Nc1ccccc1F`, the aptamer binding inhibition was -3% (inactive).

`CC1(C)C(=O)OC(/C=C\c2ccccc2)C(C)(C)C1=O` (stereo not drawn): the aptamer binding inhibition was 6% (inactive).

As for `O=C(/C=C/c1ccc(F)cc1)NC(=S)N1CCCCC1c1cccnc1` (stereo not drawn), the aptamer binding inhibition was 82% (active).

As for `COc1cc2c(cc1OC)C1(CCCC1)CNC2c1cccc([N+](=O)[O-])c1` (stereo not drawn), the aptamer binding inhibition is -2% (inactive).

As to `O=C(NCCO)c1ccc(Cl)c(Cl)c1`, the aptamer binding inhibition is -1% (inactive).

`N#C/C(=C\c1ccc(O)c(O)c1)C(=O)NCCCc1ccccc1`: the aptamer binding inhibition was -1% (inactive).

For `CSCC[C@H](NC(=O)OC(C)(C)C)C(=O)N1CCC(C(=O)N[C@@H](C)C(=O)O)CC1`, the aptamer binding inhibition was 2% (inactive).

As for `Cc1cc(-c2nn(-c3ccccc3F)cc2CN2CCCC(O)C2)c(C)s1` (stereo not drawn), the aptamer binding inhibition was -2% (inactive).

With `COCCCNc1nc2c([nH]1)c(=O)[nH]c(=O)n2C`, the aptamer binding inhibition is 4% (inactive).

As to `CC(C)Oc1ccc2c(=O)c(-c3ccccc3)coc2c1`, the aptamer binding inhibition was 0% (inactive).

As to `O=C(Nc1cccc(Oc2c(F)c(F)c(F)c(F)c2F)c1)N1C[C@@H]2C[C@@H](C1)c1cccc(=O)n1C2`, the aptamer binding inhibition is 2% (inactive).

For the compound `CCCCC[C@H](O)/C=C/C1=C(CCCCCCC(=O)O)C(=O)CC1`, the aptamer binding inhibition is 4% (inactive).

Regarding `CC(=O)OC[C@H]1O[C@@H](Sc2cccc3cccnc23)[C@H](OC(C)=O)[C@@H](OC(C)=O)[C@H]1OC(C)=O`, the aptamer binding inhibition is 4% (inactive).

On to `COc1cc(OC)cc(C(C)=O)c1`, for which the aptamer binding inhibition is 9% (inactive).

For the compound `Nc1ccc2nc(Cc3ccccc3)[nH]c2c1`, the aptamer binding inhibition was 7% (inactive).

On to `COc1ccc2c(c1)[N+](C)(C)C(C)(C)C=C2C`, for which the aptamer binding inhibition was 2% (inactive).

`COc1ccc(CCN(C)Cc2nc(Cc3ccc(OC)c(OC)c3)no2)cc1OC`: the aptamer binding inhibition was 1% (inactive).

Take `N=c1c[n+](N2CCOCC2)[n-]o1`: the aptamer binding inhibition was 3% (inactive).

On to `CCCc1cc(=O)[nH]c(=S)[nH]1`, for which the aptamer binding inhibition is 0% (inactive).

In the case of `COC(=O)c1ccccc1NC(=O)c1ccc(COc2ccc3c(c2)CCC3)cc1`, the aptamer binding inhibition was 5% (inactive).

`CC1(C)Cc2ccccc2-c2nc(-c3ccccc3)oc(=O)c21`: the aptamer binding inhibition is 4% (inactive).

On to `Cc1cc(=O)oc2c(CN(C)Cc3ccccc3)c(O)ccc12`, for which the aptamer binding inhibition is 3% (inactive).

Consider `CC1=NN(c2ccccc2)C(=O)C1`, for which the aptamer binding inhibition is -3% (inactive).

Take `CCOc1ccc2ccccc2c1C(=O)N[C@@H]1C(=O)N2[C@@H]1SC(C)(C)[C@@H]2C(=O)O`: the aptamer binding inhibition is 2% (inactive).

For `O=C1CC2(CCCC2)CC(=O)N1CCCCN1CCN(c2ncccn2)CC1`, the aptamer binding inhibition is 3% (inactive).

For `Cc1ccc(C2=NOC(=O)/C2=C\C=C\c2ccccc2)cc1`, the aptamer binding inhibition is -4% (inactive).

As for `COc1ccc2c3c([nH]c2c1)C1(NCC3)C(=O)Nc2ccccc21` (stereo not drawn), the aptamer binding inhibition was 0% (inactive).

`CC1(C)S[C@@H]2[C@H](NC(=O)Cc3ccccc3)C(=O)N2[C@H]1C(=O)O`: the aptamer binding inhibition was 3% (inactive).

With `COc1cc2cc(C(=O)O)[nH]c2c(OC)c1OC`, the aptamer binding inhibition was 0% (inactive).

With `Clc1cc(-c2ccc(/C=N/n3cnnc3)o2)ccc1Br`, the aptamer binding inhibition was -5% (inactive).
